Outcome and AC50 data for six compounds are collected here from PubChem BioAssay (EPA / NIEHS).

Assay [1] is described as follows: APR_HepG2_NuclearSize_24hr: Apredica 24-hour HepG2 Assay for Nuclear Size (AID 2282907). The conditions noted are these: high-content imaging, actives raise or lower the signal. The method, boiled down:
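Compounds in DMSO (final 0.5%) were added to human HepG2 hepatoma cells at ten concentrations up to 200 uM for 24 hr. Fixed nuclei were stained with Hoechst 33342, and nuclear diameter was quantified from automated images.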

The nature of assay [2]: APR_HepG2_CellLoss_24hr: Apredica 24-hour HepG2 Assay for Cell Loss (AID 2282908).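 For AC50: fit in both directions so a hit may be cell loss or gain.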 The conditions noted are these: high-content imaging. The gist of the method:
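Cell number is quantified by fluorescence imaging of Hoechst 33342-stained nuclei following dosing at 0.39–200 uM in 0.5% DMSO. Curves are fitted in both directions from the DMSO baseline.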

Assay [3] can be described thus: APR_HepG2_MicrotubuleCSK_24hr: Apredica 24-hour HepG2 Assay for Microtubule CSK Stabilty (AID 2282909). The conditions noted are these: HepG2 microtubule cytoskeleton imaging, actives raise or lower the signal. The gist of the method: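 Steps: dose HepG2 for 24 h (0.39–200 uM, 0.5% DMSO); fix 30 min in 3.7% formaldehyde at room temperature; permeabilize; stain alpha-tubulin 60 min; image microtubule cytoskeleton at 20x. Signal change fitted in both directions relative to DMSO.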

A short description of assay [4]: APR_HepG2_MitoticArrest_24hr: Apredica 24-hour HepG2 Assay for Mitotic Arrest (AID 2282910). Particulars: high-content imaging, actives raise or lower the signal. The method, boiled down:
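HepG2 human liver cells were exposed to compounds at 0.39–200 uM (10 concentrations, duplicate) in 0.5% v/v DMSO for 24 hr, then fixed and immunostained for phospho-histone H3 with Hoechst 33342. Mitotic arrest came from HCS fluorescent imaging, fitted bidirectionally against DMSO.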

Assay [5] in a line: APR_HepG2_MitoMembPot_24hr: Apredica 24-hour HepG2 Assay for Mitochondrial Membrane Potential (AID 2282911). The conditions noted are these: imaging, actives raise or lower the signal. The method, boiled down: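 HepG2 cells exposed 24 h to 0.39–200 uM compounds in duplicate, 0.5% v/v DMSO final. MitoTracker Red CMXRos 250 nM loaded 30 min before formaldehyde fixation; high-content imaging at 20x, bidirectional fit versus DMSO.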

Assay [6] in a line: APR_HepG2_MitoMass_24hr: Apredica 24-hour HepG2 Assay for Mitochondrial Mass (AID 2282912). Particulars: high-content imaging, actives raise or lower the signal. The gist of the method: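 The liver line HepG2 was dosed in duplicate across a 0.39–200 uM series, with final DMSO held at 0.5% v/v, and harvested at 24 hr. High-content imaging measured mitochondrial dye staining.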

Assay [7] can be described thus: APR_HepG2_p53Act_24hr: Apredica 24-hour HepG2 Assay for p53 Activation (AID 2282913).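 Note: p53 protein immunofluorescence averaged per cell in HepG2 with Hoechst nuclei.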 Particulars: high-content imaging, actives raise or lower the signal. The method, boiled down:
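HepG2 cells exposed 24 h to compounds at 0.39–200 uM in duplicate, 0.5% v/v DMSO final; fixed, permeabilized, stained with anti-p53 antibody and Hoechst 33342; fluorescence imaging; bidirectional curve fit versus DMSO.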

Assay [8] in a line: APR_HepG2_CellCycleArrest_72hr: Apredica 72-hour HepG2 Assay for Cell Cycle Arrest (AID 2282914). Particulars: high-content imaging, actives raise or lower the signal. The gist of the method:
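HepG2 cells exposed 72 h in duplicate to 0.39–200 uM compound, 0.5% DMSO final. Formaldehyde-fixed, Hoechst 33342-stained nuclei imaged at 20x, six fields per well; DNA content per valid cell quantified by cell-cycle image analysis, bidirectional fit versus DMSO.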

The nature of assay [9]: APR_HepG2_CellLoss_72hr: Apredica 72-hour HepG2 Assay for Cell Loss (AID 2282915). Particulars: high-content imaging. The gist of the method:
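HepG2 cells were exposed for 72 hr to compounds at 0.39–200 uM (ten concentrations, duplicate) in 0.5% v/v final DMSO. Nuclei were stained with Hoechst 33342 after 3.7% formaldehyde fixation, imaged at 20x, and counted; fits bidirectional versus DMSO.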

Assay [10] can be described thus: APR_HepG2_P-H2AX_72hr: Apredica 72-hour HepG2 Assay for H2AX Phosphorylation (AID 2282916).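 Note: phospho-histone H2A.x immunostain intensity per cell marking DNA damage.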 Particulars: imaging, actives raise or lower the signal. The gist of the method:
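Following 72 hr treatment with 0.39–200 uM compound, HepG2 cells were formaldehyde-fixed, permeabilized and stained for phospho-H2A.x; signal was measured by high-content imaging and fitted bidirectionally against DMSO controls.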

Assay [11] can be described thus: APR_HepG2_MitoMembPot_72hr: Apredica 72-hour HepG2 Assay for Mitochondrial Membrane Potential (AID 2282917). The conditions noted are these: imaging, actives raise or lower the signal. The gist of the method: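 HepG2 cells exposed 72 h to compounds at 0.39–200 uM (0.5% v/v DMSO, duplicates); MitoTracker Red CMXRos 250 nM loaded 30 min before 3.7% formaldehyde fixation, imaged by HCS fluorescence. Bidirectional fit versus DMSO.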

The nature of assay [12]: APR_HepG2_MitoticArrest_72hr: Apredica 72-hour HepG2 Assay for Mitotic Arrest (AID 2282918). The conditions noted are these: high-content imaging, actives raise or lower the signal. The gist of the method:
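HepG2 cells treated 72 h at 0.39–200 uM, 0.5% DMSO final; formaldehyde-fixed, stained with Hoechst 33342 and phospho-histone H3 antibody, imaged by high-content fluorescence; bidirectional fit versus DMSO.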

Assay [13] can be described thus: APR_HepG2_MicrotubuleCSK_72hr: Apredica 72-hour HepG2 Assay for Microtubule CSK Stabilty (AID 2282919). Particulars: HepG2 microtubule cytoskeleton, high-content imaging, actives raise or lower the signal. The gist of the method:
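HepG2 human liver cells were dosed for 72 h at ten concentrations from 0.39 to 200 uM in duplicate (0.5% v/v DMSO final). Fixed, permeabilized cells were immunostained for alpha-tubulin (Cy5) with a Hoechst counterstain and imaged at 20x.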

Assay [14] is described as follows: APR_HepG2_P-H2AX_24hr: Apredica 24-hour HepG2 Assay for H2AX Phosphorylation (AID 2282920). Particulars: high-content imaging, actives raise or lower the signal. The method, boiled down:
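HepG2 cells dosed 24 h at 0.39–200 uM (10 points, duplicate, 0.5% DMSO final). Formaldehyde-fixed and permeabilized, then immunostained for phospho-H2A.x with Hoechst. Fluorescence quantified by high-content imaging, fitted bidirectionally versus DMSO.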

Assay [15] is described as follows: APR_HepG2_StressKinase_72hr: Apredica 72-hour HepG2 Assay for Stress Kinase (AID 2282921). The conditions noted are these: HepG2 stress kinase (phospho-c-Jun) imaging, actives raise or lower the signal. The method, boiled down: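 Fluorescence intensity of Cy3-tagged anti-phospho-c-Jun antibody, quantified per cell from Hoechst-defined nuclei across six images per well, served as the read-out following 72 h exposure (0.39–200 uM, 0.5% v/v DMSO).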

A short description of assay [16]: APR_HepG2_StressKinase_24hr: Apredica 24-hour HepG2 Assay for Stress Kinase (AID 2282922). The conditions noted are these: HepG2 stress kinase (phospho-c-Jun) imaging, actives raise or lower the signal. The gist of the method: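 HepG2 cells exposed 24 hr to compound at 0.39–200 uM (10 concentrations, duplicate), 0.5% v/v DMSO final. Fixed in 3.7% formaldehyde, permeabilized with Triton X-100, immunolabeled for phospho-c-Jun with Hoechst 33342; HCS fluorescence imaging, bidirectional fit versus DMSO.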

Assay [17] in a line: APR_HepG2_p53Act_72hr: Apredica 72-hour HepG2 Assay for p53 Activation (AID 2282923).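 Note: average cellular p53 protein immunofluorescence intensity in HepG2 cells.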 Particulars: high-content imaging, actives raise or lower the signal. The gist of the method: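 HepG2 monolayers receive test compounds in duplicate at ten concentrations (0.39 through 200 uM) for 72 hr. They are then formaldehyde-fixed, antibody-labelled for p53, Hoechst-stained and imaged, with activity fitted bidirectionally versus DMSO.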

Assay [18] can be described thus: APR_HepG2_MitoMass_72hr: Apredica 72-hour HepG2 Assay for Mitochondrial Mass (AID 2282924).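 Note: MitoTracker Red CMXRos stain intensity per cell imaged as mitochondrial mass.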 The conditions noted are these: high-content imaging, actives raise or lower the signal. The method, boiled down: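 HepG2 cells were exposed for 72 hr to compounds at 0.39–200 uM (ten concentrations, duplicate, 0.5% v/v DMSO final). Live cells were stained with 250 nM MitoTracker Red CMXRos for 30 min, then fixed in 3.7% formaldehyde and imaged by HCS fluorescence.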

Assay [19] can be described thus: APR_HepG2_NuclearSize_72hr: Apredica 72-hour HepG2 Assay for Nuclear Size (AID 2282925). The conditions noted are these: high-content imaging, actives raise or lower the signal. The gist of the method: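 HepG2 cells were exposed to compounds at ten concentrations from 0.39 to 200 uM (duplicate, 0.5% DMSO final) for 72 hr. After fixation in 3.7% formaldehyde, nuclei were stained with Hoechst 33342 (2 ug/mL) and imaged at 20x.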

Activity calls are given as the source filed them. Rule for the calls: active = hit-call score of the fitted dose curve at least 0.9, where 1 is the maximum; inactive = score below 0.9.

A word on the AC50: it is the concentration at which the activity in the assay is half-maximal. In the case of `O=C(O)C1C2CCC(O2)C1C(=O)O` (centres undefined), the compound was called inactive in [1], in [2], in [3], in assay [5], in [8] and in assay [11]. The compound was called inactive in assay [13], in assay [15] and in assay [16]. In addition, the AC50 was 26.6 µM (active) in assay [4]; 41.4 µM (active) in assay [6]; 24.4 µM (active) in assay [7]; 21.5 µM (active) in [9]; 22.2 µM (active) in assay [10]; 19.6 µM (active) in [12]. For the same compound, the AC50 in assay [14] was 29.4 µM (active); in [17] it was 21.2 µM (active); in assay [18], 50.2 µM (active); in assay [19], 36 µM (active).

For `CCC(C)c1ccc(O)cc1` (centres undefined), the call in assay [1], in assay [2], in assay [3], in assay [4], in [5] and in [6] was inactive. Moreover, the call in assay [7], in assay [8], in assay [9], in assay [10], in assay [11] and in [12] was inactive. The result in assay [13], in [14], in assay [15], in assay [16], in assay [17] and in assay [18] was inactive. For the same compound, the call in assay [19] was inactive.

On to `C=CCc1ccc2c(c1)OCO2`, for which the compound was called inactive in [1], in [2], in [3], in [4], in assay [6] and in assay [7]. In addition, the result in [8], in assay [9], in [10], in assay [11], in [12] and in assay [13] was inactive. The call in [14], in assay [15], in assay [16], in [17], in assay [18] and in assay [19] was inactive. The AC50 in assay [5] was 0.0311 µM (active).

As for `c1ccc(N=Nc2ccccc2)cc1`, the call in assay [1], in assay [2], in assay [3], in [4], in assay [5] and in assay [6] was inactive. For the same compound, the outcome in assay [7], in assay [8], in assay [9], in assay [10], in assay [11] and in assay [12] was inactive. In addition, the compound was classed as inactive in [13], in assay [14], in [15], in assay [16], in assay [17] and in assay [18]. Besides, the outcome in assay [19] was inactive.

Consider `CC(C)(C)OOC(C)(C)CCC(C)(C)OOC(C)(C)C`, for which the result in assay [1], in assay [2], in [3], in [4], in assay [5] and in assay [7] was inactive. Also, the outcome in assay [10], in [13], in assay [14], in assay [15], in assay [16] and in [17] was inactive. The compound was classed as inactive in assay [18] and in [19]. Also, the AC50 is 56.5 µM (active) in assay [6]; 55.1 µM (active) in assay [8]; 56.1 µM (active) in assay [9]; 52.8 µM (active) in [11]; 54.8 µM (active) in [12].

For the compound `Brc1ccc(Oc2ccccc2)cc1`, the compound was classed as inactive in [1], in [3], in assay [4], in assay [5], in [6] and in [7]. For the same compound, the result in assay [8], in [10], in assay [11], in assay [13], in assay [14] and in [15] was inactive. For the same compound, the call in assay [16], in [17], in assay [18] and in [19] was inactive. For the same compound, the figures for the AC50 in assay [2], in assay [9] and in [12] were 114 µM (active), 109 µM (active) and 100 µM (active), respectively.
